In PubChem BioAssay (NCI):
The panel holds about 83,000 compounds, 20% with a hit somewhere; the sample as a whole holds those more often.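 Note: values are percent growth. 100 is the growth of untreated cells, values between 100 and 0 indicate rising inhibition; between -100 and 0 indicates cell death.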 The source made the active and inactive calls. How the source made its calls: active means growth percent below 10; inactive means the rest.

tested on: NCI-H322M lung; assay: NCI-60 one-dose screen, 48 h (100 = growth as untreated, 0 = no growth, -100 = all killed); details: 10 µM unless noted

Row | Structure (SMILES) | growth
1 | Cc1ncc(C(=O)Nc2ccc(CN3CCN(C)CC3)c(C(F)(F)F)c2)cc1C#Cc1cnc(NC2CC2)c2ncccc12 | -87.7% (active)
2 | Oc1ccc([S+](c2ccc(O)cc2)c2ccc(O)cc2)cc1 | 95.3% (inactive)
3 | Oc1ccc2ccccc2c1/C=N\Nc1ccccn1 | -12.6% (active)
4 | CCCNC(=O)Oc1ccc(/C(=C(/CC)Cc2ccccc2)c2ccc(OCCN(CC)CC)cc2)cc1 | 87.4% (inactive)

tested on: HOP-62 NSCLC; assay: as above; details: 10 µM unless noted

Row | Structure (SMILES) | growth
5 | Cc1cc(CSc2ccc(Cl)cc2)ccc1N | 110% (inactive)
6 | CC(=O)C(CO)C(=O)Nc1ccccc1 (stereo unspecified) | 93.3% (inactive)
7 | Cc1nc2ccccc2c(=O)n1-c1cccc(OCc2cn(-c3cccc(O)c3)nn2)c1 | 93.4% (inactive)
8 | CCCCCCCCCCN1CC2CCCCC2C1 (stereo unspecified) | 69.4% (inactive)
9 | CCCCN(CCC)CCCCCCCCCCN1CCCc2ccccc21 | 92.5% (inactive)
10 | C/C=C(/C)C(=O)OC1C=C(CO)C(=O)C(OC(=O)/C(C)=C\C)C1C(C)C (stereo unspecified) | -31.4% (active)
11 | O=C1C(Cl)=C(Nc2ccc(Nc3ccccc3)c(NC3=C(Cl)C(=O)c4ccccc4C3=O)c2)C(=O)c2ccccc21 | 59.8% (inactive)
12 | CN1CCN(Cc2ccc(NC(=O)c3cncc(C#Cc4c(N)ncc5ccc(F)cc45)c3)cc2C(F)(F)F)CC1 | 22.1% (inactive)
13 | COc1cccc(CNC(=O)c2cccc(C3CC(=O)c4c(cc(OC)c(OC)c4OC)O3)c2)c1 (stereo unspecified) | 66.7% (inactive)
14 | COC(=O)C1CC(=O)N(C(=O)Nc2ccc(Cl)cc2Cl)C1 (stereo unspecified) | 85.5% (inactive)
15 | O=C(/C=C\c1ccc(NCc2ccc(C(=O)O)cc2)cc1)CCl | 75.1% (inactive)
16 | CC1(C)NC(=S)NC1=O | 104% (inactive)
17 | Cc1ccc(C(=O)Nc2ccc(CN3CCN(C)CC3)c(C(F)(F)F)c2)cc1C#Cc1cncc2ncccc12 | -11.7% (active)
18 | COc1ccc(-c2nc(N)n(C(=S)Nc3ccccc3)n2)cc1 | 87.3% (inactive)
19 | O=C(O)c1ccc(-c2nn(-c3ccc(C(=O)O)cc3)cc2CNc2ccc(Br)cc2)cc1 | 104% (inactive)
20 | CCS(=O)(=O)N[C@@H]1O[C@H](COC(C)=O)C(OC(C)=O)[C@H](OC(C)=O)C1OC(C)=O (stereo partly specified) | 87.8% (inactive)

Row | Structure (SMILES) | growth
21 | CCC(C)(C)c1ccc(OCCCCCCN2CCN(c3ccc(C)c(Cl)c3)CC2)cc1 | 98.3% (inactive)
22 | Cc1ncc(C(=O)Nc2ccc(CN3CCN(C)CC3)c(C(F)(F)F)c2)cc1C#Cc1c(N)ncc2ccccc12 | -97.2% (active)
23 | COc1ccc2cnc(N)c(C#Cc3cc(C(=O)Nc4ccc(CN5CCN(C)CC5)c(C(F)(F)F)c4)cnc3C)c2c1 | 18.9% (inactive)
24 | COc1ccc(-c2nc(SCC(C)C)nc(Nc3ccc(C(=O)O)cc3)c2C#N)cc1 | 116% (inactive)
25 | CCCCCCCCCCCCCCCCC(=O)O.CCCCCCCCCCCCCCCCCC(=O)O.CCCCCCCCCCCCCCCCCC(=O)O.CCCCCCCCCCCCCCCCCC(=O)O.CCCCCCCCCCCCCCCCCC(=O)O.CO[CH-]OC12COC1CC(O)C1(C)C(O)C(OC(C)O)C3=C(C)C(OC(=O)C(O)C([NH-])c4ccccc4)CC(O)(C(OC(=O)c4ccccc4)C21)C3(C)C.[Cu+].[Zn].[Zn].[Zn].[Zn].[Zn] (stereo unspecified) | 56.4% (inactive)
26 | O=C1c2cc([N+](=O)[O-])ccc2-c2cc(Cl)c(NC(=O)C(F)(F)F)cc21 | 106% (inactive)
27 | CCCNC(=O)Oc1ccc(/C(=C(/C)Cc2ccc(OC)cc2)c2ccc(OCCN3CCCCC3)cc2)cc1 | 84.9% (inactive)
28 | CC(=O)CCS(=O)c1ccccc1 (stereo unspecified) | 105% (inactive)
29 | N#CC1=C(N2CCOCC2)NC2c3ccccc3Sc3ccccc3N2C1=N (stereo unspecified) | 78.3% (inactive)
30 | CC(C)(C)OC(=O)N1C/C(=C\c2ccccc2)C(=O)/C(=C/c2ccccc2)C1 | 96.4% (inactive)
31 | N#Cc1ccc(NC2c3ccccc3CC2O)cc1 (stereo unspecified) | 105% (inactive)
32 | CC([C@H]1CCC2C3CCC4C[C@@H](N)CC[C@]4(C)C3CC[C@@]21C)N(C)C (stereo partly specified) | 104% (inactive)
33 | CCN(CC)c1ccc2nc3ccc(N=Nc4ccc(O)cc4)cc3[n+](-c3ccccc3)c2c1 | 52.5% (inactive)
34 | CC(C)CSc1nc(-c2ccc(F)cc2)c(C#N)c(N2CCCCC2)n1 | 110% (inactive)
35 | Cc1ccc(C(=O)Nc2ccc(CN3CCN(C)CC3)c(C(F)(F)F)c2)cc1C#Cc1cnc(N)c2ccc(C#N)cc12 | 42.7% (inactive)
36 | CCCCCN1CCN(C(CC(=O)c2ccccc2)C(=O)c2ccccc2)CC1 (stereo unspecified) | 101% (inactive)
